# Measurements from PubChem BioAssay AID1490 (National Center for Advancing Translational Sciences (NCATS), 2009).
# “And” between values parts separate entries of the source, which are not always exact repeats. Identical values can stand only once. About 11,000 (3.5%) of roughly 310,000 compounds were called active. Inconclusive results (about 4%) are left out. Shown is part of a subset that was picked to be rich in actives. Values without a mark were called inactive. Calls follow the shape of the dose curve; as a rule, active = well fitted inhibition curve with a large enough effect; inconclusive = small, poorly fitted or top-dose-only effect, or another doubt; inactive = no such curve, though single readings can be large or run the other way.
# Biological target: 4'-phosphopantetheinyl transferase ffp (Bacillus subtilis) (UniProt Q9F4F7)
# Assay: qHTS Assay for Inhibitors of Bacillus subtilis Sfp phosphopantetheinyl transferase (PPTase);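 also: the enzyme is Sfp with the accession as filed and its product quenches rhodamine fluorescence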;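 as to largest response in the series, negative = inhibition: 0% = enzyme reaction without inhibitor and -100% = no enzyme wells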
# Conditions: Biochemical Sfp PPTase activity
# In short: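 Compounds were incubated with enzyme (final 15 nM) for 15 min at room temperature before substrate addition started the reaction. Fluorescence at 525 nm excitation, 598 nm emission was recorded immediately and after 30 minutes.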
# Potency is read from the fitted curve at half-maximal effect.
SMILES,"largest response in the series, negative = inhibition",Potency
COc1ccccc1NC(=O)N1C[C@@H]2C[C@@H](C1)c1cccc(=O)n1C2,13.6%,
CN(c1ccccc1)c1ccc([N+](=O)[O-])c2nonc12,-10.3%,
CN(C)C(=O)Oc1ccc2c(c1)O/C(=C\c1ccccc1)C2=O,2.07%,
CC(C)CN1CCN(Cc2ccccc2C(F)(F)F)CC1CCO (stereo unspecified),6.48%,
C[C@@H]1C[C@@H]2O[C@H]2/C=C\C=C\C(=O)Cc2c(Cl)c(O)cc(O)c2C(=O)O1,,15.8 µM (active)
Cc1nc2ccccn2c1P(=S)(N1CCCCC1)N1CCCCC1,,56.2 µM (active)
O=C(Nc1cccc(F)c1)N1CC[C@@]2(CCCN(C(=O)Oc3ccccc3)C2)C1,-5.07%,
CCNC[C@H](O)c1cccc(O)c1,18.1%,
Cc1noc(C)c1CSc1nc2cc(S(=O)(=O)N3CCOCC3)ccc2o1,,20 µM (active)
CCOC(=O)c1c(C)c(C(=O)N2CCC3(CC2)OCCO3)c(C)n1CC,-3.49%,
COc1ccc2[nH]cc(CCNCc3ccc(Br)cc3)c2c1,-23.1%,
Nc1ccc(-c2ccc(N)c(N)c2)cc1N,-2.55%,
O=C(Cc1ccccc1)N1CCN(C2CCCCCC2)CC1,-9.44%,
O=C(CCN1CCCCC1)NCC(=O)Nc1ccc(Br)cc1C(=O)c1ccccc1,-17.5%,
Cc1c(C(=O)O)cccc1-n1c(C)cc(/C=C2\C(=O)NC(=O)N(c3ccc4c(c3)OCO4)C2=O)c1C,-16.8%,
COC(=O)N(c1ccc(OC)cc1)P1(=S)OCCC(C)O1 (stereo unspecified),,12.6 µM (active)
CN=C(NC#N)NCCSCc1nc[nH]c1C,5.33% and -12.8% and 5.86%,
CNP1(NC)=Nc2nn(-c3ccccc3)c(N)c2C(c2ccccc2)=N1,2.05%,
CCC1(c2ccccc2)C(=O)NC(=O)N(C)C1=O (stereo unspecified),9.18%,
CC[N+]1(C)CCCC(OC(=O)C(O)(c2ccccc2)c2ccccc2)C1 (stereo unspecified),15.8% and 11.5%,
Cc1cccc(N2C(=O)NC(=O)/C(=C\c3cnn(-c4ccccc4)c3)C2=O)c1,,39.8 µM (active)
